Compound activity from PubChem BioAssay.
Sampled rows, rich in hits. Any-hit rate of the full collection: about 3.6%.
CendR NRP1 mod: modulators of CendR peptide binding to NRP-1, primary screen, biochemical, fluorescence polarization, uHTS. hit rate 0.85% among 360,000. Neuropilin-1 (Homo sapiens), O14786. inhibition, % at 25 µM. FAM-RPARPAR peptide binding to NRP-1;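 active = inhibition or corrected inhibition above about 18%, plus a signal ratio from 0.5 to 1.5, limit read from the data, passing the limit was not always enough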
Myeloid diff 2: induction of myeloid progenitor differentiation, primary screen, cell-based, flow cytometry, MLPCN library | ER-HoxA9 myeloid progenitors, lysozyme-GFP differentiation | calls only at 10 µM | hit rate 1% among 360,000 | AID 624256, 2012;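 active = normalized GFP-positive differentiation at or above the plate's own cutoff, the solvent-only control mean plus 3 SD; inconclusive = no clear call, values can overlap the other calls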;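 note: cells exposed to compound for four days before flow analysis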
NadD inh: inhibitors of S. aureus NadD, primary screen, biochemical, colorimetric, uHTS. hit rate 0.78% among 360,000. AID 602399, 2012. inhibition, % at 20 µM. Nicotinate-nucleotide adenylyltransferase NadD (Staphylococcus aureus N315). purified NadD enzyme, colorimetric absorbance read-out; in the data active = inhibition above about 26%
CRFR2-BP antag: antagonists of CRF-BP/CRF-R2 complex, primary screen, cell-based, HEK293, calcium dye fluorescence, uHTS; inhibition, % at 11.8 µM; CRF-induced calcium fluorescence; hit rate 0.59% among 350,000; AID 588475, 2011;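 active = inhibition of the ligand-induced calcium signal above about 50% at the single tested concentration, limit read from the data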
FAS-TE inh: FAS thioesterase domain inhibitors, primary screen, biochemical, fluorescence intensity, uHTS | Fatty acid synthase (Homo sapiens), P49327 | hit rate 0.67% among 360,000 | inhibition, % at 15 µM | recombinant FAS-TE, OMFH fluorogenic substrate, fluorescence endpoint;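 active = compounds whose normalised, plate-corrected inhibition of enzyme fluorescence in the single-dose primary screen is 50% or more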
Target sequence (P49327 whole entry, looked up, the tested form may be a part): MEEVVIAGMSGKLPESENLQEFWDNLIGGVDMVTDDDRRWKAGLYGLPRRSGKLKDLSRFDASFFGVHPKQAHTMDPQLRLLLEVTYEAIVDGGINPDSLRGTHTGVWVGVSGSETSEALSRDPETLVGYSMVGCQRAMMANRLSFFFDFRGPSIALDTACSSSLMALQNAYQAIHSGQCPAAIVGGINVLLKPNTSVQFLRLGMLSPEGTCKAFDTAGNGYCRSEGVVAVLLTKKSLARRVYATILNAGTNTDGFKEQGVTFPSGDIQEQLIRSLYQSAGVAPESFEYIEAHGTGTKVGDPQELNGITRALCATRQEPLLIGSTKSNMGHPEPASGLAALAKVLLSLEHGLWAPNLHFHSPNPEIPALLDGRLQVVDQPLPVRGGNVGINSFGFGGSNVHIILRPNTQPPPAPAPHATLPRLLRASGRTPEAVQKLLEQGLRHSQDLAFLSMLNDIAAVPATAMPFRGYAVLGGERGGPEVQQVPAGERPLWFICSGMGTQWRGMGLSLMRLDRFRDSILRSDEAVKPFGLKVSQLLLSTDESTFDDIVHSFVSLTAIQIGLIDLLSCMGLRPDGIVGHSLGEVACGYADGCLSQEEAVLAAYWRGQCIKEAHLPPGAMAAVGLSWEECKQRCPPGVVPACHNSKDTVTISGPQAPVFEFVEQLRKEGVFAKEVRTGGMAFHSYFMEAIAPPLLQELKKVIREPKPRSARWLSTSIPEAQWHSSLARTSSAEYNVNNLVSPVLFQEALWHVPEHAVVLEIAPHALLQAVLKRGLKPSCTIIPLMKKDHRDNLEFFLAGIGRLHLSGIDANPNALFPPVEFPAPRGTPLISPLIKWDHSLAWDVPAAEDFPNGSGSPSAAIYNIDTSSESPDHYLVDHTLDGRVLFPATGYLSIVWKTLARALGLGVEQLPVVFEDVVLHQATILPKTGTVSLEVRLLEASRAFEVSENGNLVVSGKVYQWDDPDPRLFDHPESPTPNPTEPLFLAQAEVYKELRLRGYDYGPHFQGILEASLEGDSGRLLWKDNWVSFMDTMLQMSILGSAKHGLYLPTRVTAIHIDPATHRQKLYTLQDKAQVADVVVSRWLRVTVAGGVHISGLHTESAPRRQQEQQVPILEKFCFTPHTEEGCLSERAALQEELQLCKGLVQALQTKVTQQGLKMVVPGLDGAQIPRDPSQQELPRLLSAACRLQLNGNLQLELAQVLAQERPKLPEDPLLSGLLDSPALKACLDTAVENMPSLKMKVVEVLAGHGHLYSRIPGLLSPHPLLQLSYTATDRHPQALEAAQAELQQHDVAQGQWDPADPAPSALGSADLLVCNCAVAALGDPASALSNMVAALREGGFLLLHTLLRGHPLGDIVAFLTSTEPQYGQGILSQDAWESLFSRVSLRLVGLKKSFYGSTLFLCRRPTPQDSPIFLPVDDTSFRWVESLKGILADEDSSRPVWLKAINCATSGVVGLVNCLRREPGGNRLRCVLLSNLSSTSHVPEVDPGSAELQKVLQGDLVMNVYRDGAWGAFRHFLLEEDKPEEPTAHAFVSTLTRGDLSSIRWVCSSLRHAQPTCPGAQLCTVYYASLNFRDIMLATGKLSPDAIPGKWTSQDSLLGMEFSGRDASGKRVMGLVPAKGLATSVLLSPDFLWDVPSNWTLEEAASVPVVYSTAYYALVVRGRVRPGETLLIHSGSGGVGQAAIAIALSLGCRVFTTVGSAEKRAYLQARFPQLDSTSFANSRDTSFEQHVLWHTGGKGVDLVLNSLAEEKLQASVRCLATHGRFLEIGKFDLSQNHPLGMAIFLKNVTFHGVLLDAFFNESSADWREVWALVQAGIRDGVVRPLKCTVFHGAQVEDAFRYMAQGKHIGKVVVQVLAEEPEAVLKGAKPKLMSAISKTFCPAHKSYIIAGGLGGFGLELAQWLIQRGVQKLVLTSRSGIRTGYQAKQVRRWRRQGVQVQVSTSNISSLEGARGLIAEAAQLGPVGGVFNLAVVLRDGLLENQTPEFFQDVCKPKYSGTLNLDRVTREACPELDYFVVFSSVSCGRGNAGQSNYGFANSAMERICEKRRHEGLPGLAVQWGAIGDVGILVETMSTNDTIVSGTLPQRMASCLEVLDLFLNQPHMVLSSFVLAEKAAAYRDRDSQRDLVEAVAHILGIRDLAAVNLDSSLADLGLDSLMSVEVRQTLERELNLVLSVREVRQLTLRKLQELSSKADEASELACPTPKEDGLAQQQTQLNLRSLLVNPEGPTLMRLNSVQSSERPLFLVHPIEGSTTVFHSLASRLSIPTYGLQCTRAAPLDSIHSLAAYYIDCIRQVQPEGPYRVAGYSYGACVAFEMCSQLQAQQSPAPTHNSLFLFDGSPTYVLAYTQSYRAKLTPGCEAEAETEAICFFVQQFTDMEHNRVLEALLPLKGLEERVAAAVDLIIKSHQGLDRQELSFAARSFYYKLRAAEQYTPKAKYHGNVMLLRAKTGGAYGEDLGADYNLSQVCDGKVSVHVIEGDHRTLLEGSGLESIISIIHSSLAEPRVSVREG
Hits are given with their value; 0 = inactive; ? = inconclusive; - = no result given; + = active, no number.

SMILES	CendR NRP1 mod	Myeloid diff 2	NadD inh	CRFR2-BP antag	FAS-TE inh
CCCCCC(=O)N1C[C@H](n2cc(-c3ccc(F)cc3)nn2)[C@@H](O)C[C@@H]1c1ccc(C)cc1	0	0	0	0	0
O=C(Nc1ccc(S(=O)(=O)N2CCOCC2)cc1)c1ccc(Cl)c([N+](=O)[O-])c1	0	0	0	56	0
CCN1C(=O)C(=O)c2cc(C)ccc21	33.7	0	0	0	0
Cc1cccc(CN2C(=O)N/C(=C/c3ccc(C)s3)C2=O)c1	0	+	0	0	0
O=C(COc1ccccc1F)Nc1cc(S(=O)(=O)Nc2cccc(Cl)c2)ccc1O	25	0	0	0	0
CCNC(=O)C1(C)CCCN(C(=O)c2ccnc(Cl)c2)C1 (stereo not drawn)	0	0	0	-	0
N/C(=N\c1nc2c(c(=O)[nH]1)CCC2)Nc1ccccc1	0	0	0	0	0
Cc1ccc(/C=N/NC(=O)c2cccc(NC(=O)c3ccccc3C)c2)o1	0	+	0	0	0
COc1cc2c(c(OC)c1OC)C(=O)CO2	18.5	0	0	0	0
Cc1sc(NC(=O)CN2CCCC2)nc1-c1ccc2c(c1)CCN2C(=O)c1cccc(F)c1	0	0	0	0	0
CC(=O)Nc1cccc(/C(C)=N/N2C(C)CCCC2C)c1 (stereo not drawn)	0	0	0	0	0
COc1ccc(-c2csc(Nc3ccccc3)[n+]2Cc2ccccc2)cc1	0	0	0	0	0
O=C(NCc1ccccc1)c1ccc(N2CCC3(CC2)CC(c2ccc(Cl)cc2)=NO3)c([N+](=O)[O-])c1	31	0	0	0	0
COc1ccc(-c2cc(-c3ccccc3O)[nH]n2)cc1	0	0	0	0	0
COC(C[C@H]1O[C@@H]1[C@H](O)[C@H](C)OCc1ccccc1)OC	26	0	0	0	0
CN(C(=O)c1ccc(NC(=O)Cc2ccc(NC(=O)C3CCN(S(=O)(=O)c4cccc([N+](=O)[O-])c4)CC3)cc2)cc1)C1CCCC1	0	0	0	0	0
CS(=O)(=O)N1CCN(c2ccc([N+](=O)[O-])c(N3CCOCC3)c2)CC1	28.2	0	0	0	0
CCN(CC)c1ccc2c(Cl)c(Br)c(=O)oc2c1	0	+	0	0	0
OCCOCCN1CCN(C(=S)Nc2ccccc2)CC1	0	0	0	70	0
COC(=O)[C@H]1C[C@@]2(O)CN(S(=O)(=O)c3ccc(C)cc3)C[C@@]2(OC(=O)NCc2ccccc2F)C[C@H]1C(=O)OC	0	+	0	0	0
Cc1cc(NC(=O)CSc2nnc(-c3ccccc3)c(-c3ccccc3)n2)no1	0	-	0	0	0
CCC(C(=O)NC1CCN(C)CC1)c1ccccc1 (stereo not drawn)	53	0	0	0	0
COc1cccc(-c2c(-c3cc(OC)cc(OC)c3)n(C)c3ccc(-c4cnc(N5CCOCC5)nc4)cc23)c1	0	+	0	0	0
Brc1ccccc1/C=N/Nc1ccc2ccccc2n1	0	0	0	0	0
COC(=O)c1ccccc1NC(=O)CSc1nc(C)cc(C)n1	45	0	0	0	0
SMILES	CendR NRP1 mod	Myeloid diff 2	NadD inh	CRFR2-BP antag	FAS-TE inh
COc1ccccc1NC(=S)N(CCN1CCOCC1)Cc1ccccc1F	0	0	0	0	0
CCCCN(C(=O)c1ccc(N2CCCC2=O)cc1)c1c(N)n(CCC)c(=O)[nH]c1=O	0	0	0	0	0
O=C(CCN1C(=O)/C(=C/C=C/c2ccccc2)SC1=S)Nc1ccccn1	0	-	37	0	0
CSc1ncc(Cl)c(C(=O)Nc2ccc(S(=O)(=O)N3CCOCC3)cc2)n1	0	0	0	90	0
O=C(NCCCN1CCOCC1)c1cc(-c2ccc(F)cc2)on1	0	0	0	0	0
CCOC(=O)CSc1c(-c2cccs2)[nH]c2ccccc12	25	0	0	0	0
Cc1ccc(Oc2ccc(C(=O)NCc3ccncc3)cc2)cc1	0	0	0	78.9	0
Cc1ccn2c(NC3CCCC3)c(-c3ccncc3)nc2c1	0	0	0	0	0
CCC1OC(C)Cc2[nH][nH]c(=O)c21 (stereo not drawn)	0	0	0	-	0
O=C(Nc1cccc(NC(=O)c2ccco2)c1)c1ccccc1	0	0	0	0	0
O=c1ccc(/C=C/c2ccccc2)nn1Cc1ccc(F)cc1	0	0	0	0	0
O=C(COC(=O)c1ccccc1Br)NC1CCCC1	0	+	0	0	0
C=CCc1c(OC)ccc2ccc(=O)oc12	0	0	0	0	0
Cn1c(SCC(=O)O)nnc1-c1ccc(NC(=O)c2ccc(Cl)c(Cl)c2)cc1	0	-	0	0	0
CCOc1ccccc1NC(=O)CCn1cccc1	0	0	0	0	0
O=C1N=C(N2CCN(c3ccccc3)CC2)S/C1=C\c1cn[nH]c1-c1ccccc1	0	?	47.7	0	0
CCCCCSc1nc2c(c(=O)[nH]c(=O)n2C)n1C	0	+	0	0	0
CC1CCCC(N2C(=O)NC(NC(=O)c3ccco3)(C(F)(F)F)C2=O)C1C (stereo not drawn)	28	0	0	0	0
COc1cc(C(=O)Nc2ccccc2N2CCOCC2)ccc1OCc1c(C)noc1C	27.2	0	0	0	0
COC(=O)Cn1c(=NC(=O)c2ccc(S(=O)(=O)N3CCc4ccccc4C3)cc2)sc2cc(OC)ccc21	0	0	0	0	0
Cc1ccccc1NC(=O)CCC(=O)N/N=C/c1cccnc1	22	0	0	0	0
O=C(CS(=O)(=O)Nc1ccc(F)cc1Cl)Nc1ccc(F)cc1Cl	0	0	0	0	0
CC(C)N(C(=O)[C@H]1C[C@H](CC(=O)NCCN2CCOCC2)C(=O)N2CCc3c([nH]c4cc(-c5ccco5)ccc34)[C@]12C)C(C)C	0	0	0	0	0
O=c1cc(CN2CCN(c3ccccc3)CC2)c2cc(O)c(-c3ccccc3)cc2o1	0	0	0	0	0
Cc1ccsc1/C=N/NC(=O)C(=O)NCC(C)C	32.1	0	0	0	0
SMILES	CendR NRP1 mod	Myeloid diff 2	NadD inh	CRFR2-BP antag	FAS-TE inh
c1ccc(-c2nc(C3CCCCC3)c3sccc3n2)cc1	28	0	0	0	0
O=C(NCCN1CCC(n2c(=O)[nH]c3ccccc32)CC1)c1ccc(OC(F)(F)F)cc1	0	0	0	-	0
CSc1ncc(Cl)c(C(=O)Nc2ccc(NC(C)=O)cc2)n1	0	0	0	0	0
COc1ccc(-c2oc3ccc(-c4ccc5c(c4)OCO5)cc3c2-c2ccc(OC)nc2)cc1	27	0	0	0	0
CC1(C)Cc2[nH]c3ccccc3c2C(C)(C)N1	0	0	0	0	0
COc1cccc(CNC(=O)C2CCC(=O)N(CC3CCCCC3)C2)c1OC (stereo not drawn)	0	0	0	92	0
